A selection: hits, their analogues and other compounds. The true share with any hit is near 9%.
BAZ2B inh: BAZ2B (human) inhibition | Q9UIF8 | AlphaScreen BAZ2B-H3K14Ac peptide displacement | hit rate 4.4% among 360,000 | Potency, µM (series often up to 114 µM), usual class: inhibitors; note: nearly all actives have a fitted effect of over 60% in size
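BAZ2B 50 nM plus b-H3(5-23)K14Ac 50 nM, PBS pH 7.4/0.01% Tween-20, 30 min RT; compound added (max 110 uM), 30 min RT; streptavidin donor/Ni-chelate acceptor beads 10 ug/mL final, 20 min dark; AlphaScreen read.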
ALOX12 inh: inhibitors of human 12S-lipoxygenase ALOX12 | purified 12hLO, xylenol orange hydroperoxide absorbance | Potency, µM (series often up to 108 µM), actives largely listed as inhibitors | hit rate 1.1% among 580,000
Target sequence (P18054 whole entry, looked up): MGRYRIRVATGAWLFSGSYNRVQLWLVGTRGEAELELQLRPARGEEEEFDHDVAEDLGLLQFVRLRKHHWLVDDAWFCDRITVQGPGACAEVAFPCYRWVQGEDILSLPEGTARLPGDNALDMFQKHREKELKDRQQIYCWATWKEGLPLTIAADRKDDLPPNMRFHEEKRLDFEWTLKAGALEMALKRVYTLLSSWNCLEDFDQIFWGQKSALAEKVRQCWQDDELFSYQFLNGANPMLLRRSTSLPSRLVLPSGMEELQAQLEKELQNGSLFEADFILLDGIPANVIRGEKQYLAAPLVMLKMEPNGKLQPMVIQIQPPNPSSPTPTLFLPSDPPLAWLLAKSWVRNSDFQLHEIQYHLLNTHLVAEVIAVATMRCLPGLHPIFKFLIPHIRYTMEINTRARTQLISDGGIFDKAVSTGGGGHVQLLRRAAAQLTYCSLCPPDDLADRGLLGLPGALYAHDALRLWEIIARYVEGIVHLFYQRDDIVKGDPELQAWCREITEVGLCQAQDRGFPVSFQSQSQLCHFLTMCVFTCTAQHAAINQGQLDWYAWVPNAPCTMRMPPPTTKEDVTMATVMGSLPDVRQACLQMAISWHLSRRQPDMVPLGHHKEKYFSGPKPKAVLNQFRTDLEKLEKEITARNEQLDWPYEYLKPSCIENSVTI
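Hydroperoxide product was detected by ferrous iron/xylenol orange as the 573 to 405 nm absorbance ratio. Arachidonic acid at 40 uM (final) was turned over for 30 min at room temperature by 150 nM human 12hLO, pH 7.0 Hepes buffer, after 15 min compound preincubation.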
HP1b binding inh: HP1-beta chromodomain-methylated histone interaction inhibition; P83916; AlphaScreen HP1-beta / biotin-H3K9me3 peptide binding; Potency, µM (top dose mostly 114 µM), usual class: inhibitors; hit rate 0.56% among 390,000; AID 540317; note: nearly all actives have a fitted effect of over 70% in size
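Compound inhibition of the preformed complex between 50 nM HP1-beta and 50 nM biotinylated H3K9me3 peptide was read by AlphaScreen. Buffer was PBS pH 7.4 with 0.01% Tween-20. Incubations ran 30 min at room temperature, with 10 ug/mL donor/acceptor beads.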
G9a inh: blocks human histone lysine methyltransferase G9a; Q96KQ7; Potency, µM (titrated, usually from 102 µM), usual class: inhibitors; hit rate 8.8% among 350,000; AID 504332; G9a H3K9 monomethylation, AlphaScreen, 2 h; note: nearly all actives have a fitted effect of over 75% in size
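Chemiluminescent proximity detection of H3K9 monomethylation, read after 10 min bead incubation in the dark. Reaction: 20 nM G9a, 500 nM biotin-H3K9 peptide, 20 uM SAM cofactor, 2 h, room temperature, following 15 min enzyme-compound preincubation.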
PLK1 PBD block: blocks phosphopeptide binding to human PLK1 polo-box domain. AID 720504. hit rate 2.8% among 360,000. P53350. Plk1 PBD binding of FITC phosphopeptide, fluorescence polarization. Potency, µM, usual class: inhibitors; note: series mostly up to about 57 µM; nearly all actives have a fitted effect of over 65% in size
JMJD2A Tudor inh: inhibitors of human JMJD2A Tudor domain; O75164; AlphaScreen JMJD2A-Tudor / H3K4me3 peptide binding; Potency, µM (top dose mostly 114 µM), actives largely listed as inhibitors; hit rate 4.4% among 390,000; AID 504339; note: nearly all actives have a fitted effect of over 50% in size
A number is an active result; i = inactive; ? = inconclusive; nt = no result shown; ! = a repeat was not active; [ ] = remark or other dose. Calls come from the whole dose curve; as a rule, active = well fitted curve in the direction sought with a large enough effect; inconclusive = small, poorly fitted or top-dose-only effect, or another doubt; inactive = no such curve, though single readings can be large; an effect the other way counts as inactive or inconclusive.

SMILES	BAZ2B inh	ALOX12 inh	HP1b binding inh	G9a inh	PLK1 PBD block	JMJD2A Tudor inh
CC(C)Oc1ccc(C(=O)Nc2nnc3n2CCS3)cc1	i	i	i	i	nt	i
O=C(COC(=O)CSc1cc(Cl)ccc1Cl)NCc1ccc2c(c1)OCO2	i	i	i	i	27µM	i
Cc1cc(C)n2[nH]c(=O)c(N=Nc3cccc(Cl)c3)c2n1	?	?	i	i	i	i
CCCc1c(C(=O)OCC)sc(N)c1C#N	?	i	?	?	19µM	i
COc1ccc(C2CC(=O)Oc3ccc(OC)cc32)cc1 (stereo unspecified)	nt	?	i	nt	i	i
COC(=O)C1C(=O)NC(SC)=C(C#N)C1c1ccccc1 (stereo unspecified)	i	i	i	?	i	i
COc1ccc([N+](=O)[O-])cc1NC(=O)COC(=O)C1CC1	i	i	i	i	i	i
O=S(=O)(c1cccc(-c2n[nH]c(=S)n2C2CCCC2)c1)N1CCOCC1	nt	?	i	10µM	i	4µM
CCOc1ccccc1N(C)C(=O)CCS(=O)(=O)c1ccc2c(c1)NC(=O)C(C)S2 (stereo unspecified)	i	i	i	i	26.7µM	?
CCC1(C(=O)NCc2ccc(C)cc2)CCCCC(=O)N1 (stereo unspecified)	nt	i	nt	nt	nt	nt
O=C(CCNC(=O)Cn1ccc2ccccc2c1=O)NCc1ccc(F)cc1Cl	nt	i	i	i	i	i
S=c1[nH]nc(COc2ccccc2)n1/N=C/c1ccc(Br)s1	i	?	i	7.9µM	?	56µM
Cc1c(C(=O)N2CCCC(CO)C2)c(-c2ccccc2)nn1-c1ccccc1 (stereo unspecified)	nt	i	nt	nt	nt	nt
COC[C@H]1CCCN1C(=O)C[C@@H]1O[C@H](CNS(=O)(=O)c2ccccc2)[C@@H](O)[C@H]1O	nt	40µM	nt	nt	nt	nt
Cc1c(C)n(Cc2ccc(Cl)cc2)c2ccc(C(=O)NCCN3CCOCC3)cc12	44.7µM	i	i	?	i	?
O=C(Nc1ccc(C(=O)O)cc1)Nc1ccc([N+](=O)[O-])cc1	i	i	i	i	i	i
Cc1ccc(-c2nn(C)c(=O)c3ccccc23)cc1CO	i	i	i	i	i	i
CC(=O)Nc1sc2c(c1C(c1ccc(F)cc1)N1CCOCC1)CCCC2 (stereo unspecified)	50µM	i	i	?	i	?
Cc1cccc(C)c1NC(=O)CN1C(=O)S/C(=C\c2cccn2C)C1=O	i	i	i	i	i	i
Cc1cc(OCCCn2ccnc2)ccc1[N+](=O)[O-]	56µM	i	?	nt	i	6.3µM
COc1ccccc1NS(=O)(=O)CC12CCC(CC1=O)C2(C)C (stereo unspecified)	i	i	i	?	i	i
COc1cccc(N2C(=O)C(c3ccccc3)=C(c3nc4ccccc4s3)C2NC(C)=O)c1 (stereo unspecified)	i	i	i	i[12.7 µM]	i	i
Cc1cccc(NCc2ccccc2O)c1C	i	?	i	?	i	?
C#CCOCCOCCOCCNc1nc(N2CCN(C(=O)[C@H](CCCCN)n3cc([C@@H](N)CC(C)C)nn3)CC2)nc(N2CCN(C(=O)[C@H](Cc3cc4ccccc4[nH]3)n3cc([C@@H](N)Cc4ccc(O)cc4)nn3)CC2)n1	i	nt	i	i	i	18µM
CCN1CCN(CCCN(Cc2ccco2)C(=S)Nc2cc(Cl)ccc2C)CC1	i	i	i	28.2µM	23.8µM	i
SMILES	BAZ2B inh	ALOX12 inh	HP1b binding inh	G9a inh	PLK1 PBD block	JMJD2A Tudor inh
COc1ccccc1NS(=O)(=O)c1ccc2c(c1)NC(=O)C(C)S2 (stereo unspecified)	i	i	i	nt	26.7µM	i
O=C(N/N=C/c1oc(O)c2ccccc12)c1ccccc1O	i	i	i	35µM	i	i
COc1ccc(C(=O)Nc2ccc(S(=O)(=O)N3CCCCC3)cc2)cc1OC	i	i	?	i	?	79µM
O=C(NC(NC(=S)Nc1ccccc1C(=O)O)C(Cl)(Cl)Cl)c1cccc([N+](=O)[O-])c1 (stereo unspecified)	i	?	i	?	24µM	79µM
O=C(Nc1ccc(N2CCOCC2)cc1)C1CCCN(S(=O)(=O)c2ccccc2)C1 (stereo unspecified)	i	i	i	i	i	i
CCOc1ccc(Cc2c(O)nc(SC)[nH]c2=O)cc1	nt	i	nt	nt	i	nt
Cc1ccc(C(=O)OCC(=O)NCc2ccco2)cc1	?	i	i	?	i	i
COc1ccccc1Nc1nc2c(s1)CCC2	i	i	i	25.1µM	26.7µM	i
Cc1nn(Cc2ccc(C(=O)NN)cc2)c(C)c1Cl	i	i	i	i	i	i
CO/N=C/C1C(=O)NN=C1c1ccccc1 (stereo unspecified)	?	i	i	?	i	12.6µM
O=c1cnc(-c2ccc(Cl)cc2)cn1O	?	50µM	i	i	i	89µM
CCCCCCNC(=O)c1cc(-c2ccco2)nc2ccccc12	35.5µM	?	22.4µM	8.91µM	26.7µM	20µM
O=C(O)CCCNC(=O)c1cccc(C(=O)NCCCC(=O)O)n1	?	i	i	20µM	i	?
CC(C)(C)c1ccc(-c2cc(C[C@H]3CNCC[C@H]3CC(=O)NCc3ccc(F)cc3)no2)cc1	nt	22.4µM	nt	nt	nt	nt
Cc1cccc(NC(=S)N/N=C/c2ccc([N+](=O)[O-])s2)c1	10µM	?	?	?	i	56.2µM
Cc1cccn2c(/C=N/OCc3cccc(F)c3)c(-c3ccc(Cl)cc3)nc12	i	i	i	i[0.0925 µM]	i	i
O=C(Cc1ccccc1[N+](=O)[O-])N1CCOCC1	i	i	i	i	i	i
CC(C)(C)NC(=O)C(c1ccco1)N(C(=O)Cn1nnc(-c2ccc(F)cc2)n1)c1cccc(F)c1 (stereo unspecified)	i	i	i	i	i	i
COCCN=C1N[C@@H](c2ccc(Br)cc2)C(C(=O)OC)=C(C)N1Cc1ccccc1	i	i	i	i[12.7 µM]	i	i
O=C(CN1CCN(Cc2ccccc2)C1=O)NCc1ccc(Cl)cc1	i	i	i	i	i	i
Cc1ccc(CN(C(=O)COc2ccc(Br)cc2)c2ccccn2)o1	i	i	i	i	nt	i
CCOC(=O)C1CCN(C(=S)Nc2ccc(S(N)(=O)=O)cc2)CC1	i	i	?	10µM	21.2µM	?
COC(=O)C(NC(=O)c1ccco1)(Nc1nc(C2CC2)cs1)C(F)(F)F (stereo unspecified)	i	i	i	i[12.7 µM]	i	i
CCOc1ccc(NC(=O)C2CCN(C(=O)N3CC(C)Oc4ccc(Cl)cc43)CC2)cc1 (stereo unspecified)	79µM	i	i	?	nt	?
CCOC(=O)c1ccc(CSC(=N)N)o1	i	i	i	i	i	i[11.4 µM]
CCOC(=O)C(NC(=O)COc1ccc2ccccc2c1)C(=O)OCC	nt	i	nt	nt	nt	nt
O=C(O)/C=C/C(=O)N1CCN(c2ccc(F)cc2)CC1	i	?	i	50µM	19µM	i
Brc1ccccc1/C=N/Nc1nncc2ccccc12	nt	i	nt	nt	nt	nt

Screens: PubChem, National Center for Advancing Translational Sciences (NCATS)
